# Assay results as given in PubChem BioAssay.
# The source made the active and inactive calls.
# What was measured:
# [1] = tested on: Human papillomavirus type 1a protein E7 (residues 44-93); experiment: small molecules binding HPV E7 44-93 – biochemical, small-molecule microarray, residues 44-93, 635 nm fluorescence, primary screen (AID 1108); details: fluorescence 635 nm, higher = more signal;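 note: E7 fragment applied at 1 µg/mL in TBST for 1 h at 4 C; score combines spot fluorescence with its signal to noise ratio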
# [2] = hepatitis C replication reporter changes, two-sided – Huh7 cells, luciferase reporter, HCV replication inhibitor project, primary screen (AID 1109); details: Huh7 HCV replicon luciferase reporter, 48 h; higher = more signal;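 note: huh7 hepatoma cells harbouring a luciferase neomycin HCV replicon reporter; luciferase luminescence as measure of HCV replicon replication; test concentration not given here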
# [3] = biological target: Left-right determination factor 2 (Homo sapiens) (UniProt O00292); experiment: small molecules binding LEFTY2 protein – biochemical, small-molecule microarray, 635 nm fluorescence scan, primary screen (AID 1110); details: higher = more signal
# [4] = biological target: Calmodulin-1 (Homo sapiens) (UniProt P0DP23); experiment: small molecules binding calmodulin-1 with EGTA – biochemical, small-molecule microarray, Cy5-labelled CALM1, profiling panel (AID 1111); details: Cy5-CALM1 binding fluorescence, higher = more signal;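 note: labelled calmodulin applied in Tris saline Tween buffer holding calcium plus EGTA and DTT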
# [5] = biological target: Calmodulin-1 (Homo sapiens) (UniProt P0DP23); experiment: small molecules binding Ca-loaded calmodulin-1 – biochemical, small-molecule microarray, Cy5-labelled CALM1, plus calcium, artefact control for SMM control-protein annotation, profiling panel (AID 1112); details: Cy5-CALM1 binding fluorescence, higher = more signal;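 note: score merges spot fluorescence with signal to noise from triplicate slides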
# [6] = probe aWnt5a binding to arrayed compounds – biochemical, biotinylated probe, 635/667 nm fluorescence, primary screen (AID 1113); details: small-molecule microarray, higher = more signal;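 note: score merges 667 nm fluorescence intensity with signal-to-noise per printed feature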
# [7] = probe aShh binding to arrayed compounds – biochemical, biotinylated probe, 635/667 nm fluorescence, primary screen (AID 1114); details: small-molecule microarray, higher = more signal;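 note: probe is biotin-labelled aShh protein from a stem cell growth factor screen; measures binding of labelled protein to compounds printed on the slide; score merges feature fluorescence at 667 nm with signal-to-noise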
# [8] = probe aNog binding to arrayed compounds – biochemical, biotinylated probe, 635/667 nm fluorescence, primary screen (AID 1115); details: small-molecule microarray, higher = more signal;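 note: probe is biotinylated aNog protein used at 0.15 µg/mL for 1 h at 4 C; z-score combines 667 nm fluorescence of each spot with its signal to noise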
# [9] = biological target: Torsin-1A-interacting protein 1 (Homo sapiens) (UniProt Q5JTV8); experiment: compound microarray binding of lysate hLAP1 – cell lysate, small-molecule microarray, COS7 lysate, 635/667 nm fluorescence, primary screen (AID 1116); details: 635 nm fluorescence, higher = more signal
# [10] = biological target: Alpha-bungarotoxin (Bungarus multicinctus) (UniProt P60615); experiment: compounds binding labelled alpha-BTX control protein – biochemical, small-molecule microarray, Alexa647 label, 635/667 nm fluorescence, artefact control for SMM control protein annotation, profiling panel (AID 1117); details: alpha-BTX-A647 binding fluorescence, higher = more signal
# Albumin (Bos taurus) = Albumin (Bos taurus) (UniProt P02769); experiment: compounds binding labelled BSA control protein – biochemical, small-molecule microarray, Alexa647 label, 635/667 nm fluorescence, artefact control for SMM control protein annotation, profiling panel (AID 1118); details: BSA-A647 binding, fluorescence 635 nm, higher = more signal;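 note: score merges 667 nm emission intensity and signal-to-noise per printed compound spot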
# [11] = probe aXIP binding to arrayed compounds – biochemical, NeuroSMM set, 635/667 nm fluorescence, primary screen (AID 1119); details: small-molecule microarray, higher = more signal, called active from +8 up or from −8 down;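 note: probe is the protein aXip251-270 applied at 1 µg/mL to compound-printed slides; binding of probe to printed compounds measured as 667 nm fluorescence plus signal to noise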
# [12] = probe aNOTCH3 binding on compound microarray – biochemical, small-molecule microarray, 635/667 nm fluorescence, primary screen (AID 1120); details: higher = more signal;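 note: probe is a biotin-tagged antibody raised against NOTCH3 rather than NOTCH3 protein; score merges spot fluorescence near 667 nm with spot signal to noise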
# [13] = probe aNOTCH2 binding on compound microarray – biochemical, small-molecule microarray, 635/667 nm fluorescence, primary screen (AID 1121); details: higher = more signal;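 note: score merges feature fluorescence read at 667 nm with its signal to noise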
# [14] = biological target: Carbonic anhydrase 2 (Homo sapiens) (UniProt P00918); experiment: compounds binding carbonic anhydrase 2 – biochemical, small-molecule microarray, Alexa647-labelled CAII, profiling panel (AID 1122); details: CAII-A647 binding fluorescence, higher = more signal
# [15] = COS7 lysate on small-molecule microarray, probe aHis, 635 nm (AID 1123); details: COS7 cell lysate, fluorescence, higher = more signal;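 note: z-score combines 667nm fluorescence intensity with signal-to-noise per printed compound spot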
# [16] = probe aLAP1 signal on lysate-treated microarray – cell lysate, small-molecule microarray, COS7 lysate, primary screen (AID 1124); details: probe aLAP1, fluorescence, higher = more signal;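 note: lysate comes from COS7 cells expressing LAP1 and is applied at 0.3 µg/mL; score merges spot fluorescence near 667 nm with signal-to-noise over triplicate slides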
# Sam68 (KHDRBS1) = experiment: compounds binding KHDRBS1 protein – biochemical, small-molecule microarray, 635 nm fluorescence, primary screen (AID 1125); details: higher = more signal;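 note: score merges 667 nm channel intensity with signal to noise over triplicate slides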
# [17] = tested on: Chordin-like protein 2 (CHRDL2); experiment: compounds binding chordin-like 2 – biochemical, small-molecule microarray, 635 nm fluorescence, primary screen (AID 1126); details: fluorescence 635 nm, higher = more signal;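 note: printed compound slides probed with Chrdl2 protein at 4 µg/mL for 1 h at 4 C; score merges 667 nm emission intensity with signal to noise over three replicate slides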
# [18] = biological target: Concanavalin-A (Canavalia ensiformis) (UniProt P02866); experiment: compounds binding concanavalin A lectin – biochemical, small-molecule microarray, Alexa647 label, 635 nm, artefact control for SMM control protein annotation, primary screen (AID 1127); details: ConA-A647 binding fluorescence, higher = more signal;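 note: z combines 667 nm emission intensity with signal-to-noise across three replicate slides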
# Chain of Concanavalin-A (Canavalia ensiformis) (P02866 whole entry, looked up): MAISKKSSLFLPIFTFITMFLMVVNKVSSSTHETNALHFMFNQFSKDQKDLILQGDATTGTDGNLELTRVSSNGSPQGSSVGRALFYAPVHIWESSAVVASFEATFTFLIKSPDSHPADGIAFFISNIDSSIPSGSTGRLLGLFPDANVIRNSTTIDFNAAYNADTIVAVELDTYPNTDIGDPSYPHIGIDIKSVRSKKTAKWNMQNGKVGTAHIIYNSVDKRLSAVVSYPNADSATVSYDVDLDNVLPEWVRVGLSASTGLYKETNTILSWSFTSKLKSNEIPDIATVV
# Chain of Alpha-bungarotoxin (Bungarus multicinctus) (P60615 whole entry, looked up): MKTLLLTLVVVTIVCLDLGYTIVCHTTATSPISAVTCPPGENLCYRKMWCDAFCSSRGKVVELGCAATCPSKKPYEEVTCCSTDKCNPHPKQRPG
# Chain of Albumin (Bos taurus) (P02769 whole entry, looked up): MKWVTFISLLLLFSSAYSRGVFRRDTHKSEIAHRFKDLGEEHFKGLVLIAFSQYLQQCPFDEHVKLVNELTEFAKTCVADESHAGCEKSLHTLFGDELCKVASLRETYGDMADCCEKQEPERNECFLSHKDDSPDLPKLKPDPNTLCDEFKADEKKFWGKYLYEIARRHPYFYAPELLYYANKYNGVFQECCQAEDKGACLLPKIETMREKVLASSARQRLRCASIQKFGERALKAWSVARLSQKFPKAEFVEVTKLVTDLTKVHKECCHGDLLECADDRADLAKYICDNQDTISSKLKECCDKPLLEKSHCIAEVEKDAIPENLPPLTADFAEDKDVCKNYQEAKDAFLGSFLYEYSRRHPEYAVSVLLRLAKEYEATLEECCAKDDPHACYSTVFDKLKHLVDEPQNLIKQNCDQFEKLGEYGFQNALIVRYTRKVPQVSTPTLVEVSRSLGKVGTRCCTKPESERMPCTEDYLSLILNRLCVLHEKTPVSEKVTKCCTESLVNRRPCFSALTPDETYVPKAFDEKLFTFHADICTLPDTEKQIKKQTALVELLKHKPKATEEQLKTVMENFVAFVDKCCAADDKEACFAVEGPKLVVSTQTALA
# Chain of Left-right determination factor 2 (Homo sapiens) (O00292 whole entry, looked up): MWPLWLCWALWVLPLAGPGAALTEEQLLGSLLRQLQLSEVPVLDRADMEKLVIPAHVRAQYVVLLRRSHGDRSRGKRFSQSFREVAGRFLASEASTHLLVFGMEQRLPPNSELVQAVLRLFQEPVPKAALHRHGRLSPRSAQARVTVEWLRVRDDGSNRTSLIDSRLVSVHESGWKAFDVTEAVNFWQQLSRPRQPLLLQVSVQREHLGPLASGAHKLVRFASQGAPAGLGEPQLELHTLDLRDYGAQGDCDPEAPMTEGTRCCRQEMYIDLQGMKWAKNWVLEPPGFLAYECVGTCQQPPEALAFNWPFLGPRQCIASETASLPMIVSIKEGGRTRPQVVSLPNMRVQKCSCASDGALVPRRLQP
# Chain of Torsin-1A-interacting protein 1 (Homo sapiens) (Q5JTV8 whole entry, looked up): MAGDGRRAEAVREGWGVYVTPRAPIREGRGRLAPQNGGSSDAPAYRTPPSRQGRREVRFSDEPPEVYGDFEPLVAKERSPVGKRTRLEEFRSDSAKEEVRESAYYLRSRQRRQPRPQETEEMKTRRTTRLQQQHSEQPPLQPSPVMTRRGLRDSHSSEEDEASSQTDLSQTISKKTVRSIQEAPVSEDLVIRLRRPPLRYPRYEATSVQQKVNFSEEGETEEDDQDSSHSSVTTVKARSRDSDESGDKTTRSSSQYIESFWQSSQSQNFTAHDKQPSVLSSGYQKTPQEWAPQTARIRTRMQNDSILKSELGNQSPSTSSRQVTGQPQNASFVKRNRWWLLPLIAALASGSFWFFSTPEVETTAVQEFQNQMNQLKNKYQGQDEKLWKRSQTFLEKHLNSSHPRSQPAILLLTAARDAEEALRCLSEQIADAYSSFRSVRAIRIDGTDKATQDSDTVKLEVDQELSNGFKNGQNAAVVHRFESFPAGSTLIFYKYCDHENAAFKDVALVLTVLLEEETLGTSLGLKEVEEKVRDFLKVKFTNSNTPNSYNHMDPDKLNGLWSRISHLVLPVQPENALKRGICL
Structure (SMILES),composite z-score [1],z-score [2],composite z-score [3],composite z-score [4],composite z-score [5],composite z-score [6],composite z-score [7],composite z-score [8],composite z-score [9],composite z-score [10],composite z-score (Albumin (Bos taurus)),composite Z-score [11],composite z-score [12],composite z-score [13],composite z-score [14],composite z-score [15],composite z-score [16],composite z-score (Sam68 (KHDRBS1)),composite z-score [17],composite z-score [18]
COC(=O)c1ccc([C@H](NC(=O)c2ccccc2)[C@]2(C)C[C@H]2C2CCCCC2)cc1,1.3,-1.61,-0.254,1.73,1.47,0.0805,0.315,1.68,0.462,1.09,0.543,0.293 (inactive),0.237,-0.0282,0.158,1.89,0.416,0.715,-0.941,0.551
COc1ccccc1CN1C(=O)c2ccccc2[C@@H](C(=O)NCCCN(C)C)[C@@H]1c1ccc(CO)cc1,-1.09,-1.98,0.155,-0.388,-0.298,-0.0529,-0.0263,-0.337,0.55,0.256,0.303,0.0241 (inactive),-0.2,-0.152,0.733,-0.171,0.323,-2.03,0.288,0.343
C=CC[C@]1(C(=O)OC)N=C(c2ccc(OCCCO)cc2)O[C@H]1c1ccccc1N=[N+]=[N-],1.06,0.452,0.786,0.592,-0.357,0.194,0.598,1.7,0.387,0.935,-0.899,0.0557 (inactive),0.734,0.26,0.429,2.87,0.198,1.3,1.14,1.09
CN1C(=O)C2C(C1=O)C1C=C(c3ccc(CO)cc3)C2C(c2cccs2)N1C (stereo not given),0.104,0.706,-0.112,1.47,0.312,-0.1,-0.0553,-0.12,2.17,1.86,0.935,0.891 (inactive),-0.0044,-0.146,0.76,0.784,1.08,0.47,-0.125,1.18
COc1ccc(NN2C(C(O)c3cc(C(F)(F)F)cc(C(F)(F)F)c3)C=CC3C(=O)N(C4CCCCC4)C(=O)C32)cc1 (stereo not given),0.258,-1.79,-0.0774,1.66,0.0635,0.485,0.611,1.82,1.06,0.698,0.771,-0.0097 (inactive),1.02,0.659,0.589,1.5,0.219,1.07,0.0186,1.04
C=CCN1C(=O)[C@]2(O[C@H](CCO)[C@@H]([Si](C)(C)c3ccc(OC)cc3)[C@@H]2C)c2ccccc21,0.925,-5.21,-0.774,-0.0667,-0.0278,-0.232,-0.358,-0.118,-0.547,-0.0693,0.482,-0.291 (inactive),-0.157,-0.129,0.277,0.621,-0.116,-0.241,-0.884,0.201
CCCC[C@H]1OB(O)C[C@H]2C1=C(C)C[C@H]1C(=O)C=CC(=O)[C@H]12,1.04,-2.52,0.686,-0.321,-0.741,-0.132,0.0278,-0.109,0.0514,0.178,-0.324,-0.0764 (inactive),0.0159,-0.106,0.011,0.423,0.121,1.04,0.821,0.544
CCCCC=C[C@@H](NC(=O)c1ccc(C(F)(F)F)cc1)c1ccccc1,-0.297,-0.887,-0.636,-0.0968,0.382,-0.134,0.0022,0.278,-0.946,-1.07,-0.81,0.734 (inactive),-0.165,-0.125,-0.273,0.0379,-0.0554,-0.0265,-0.94,-0.792
COC(=O)c1c(CC[C@@H](CO)NC(=O)N[C@@H](Cc2ccccc2)Cn2cc(-c3cncn3C)nn2)oc(C(C)=O)c1C(=O)OC,1.47,-0.594,-0.338,0.162,-0.329,-0.124,-0.0866,-0.394,1.62,0.581,0.979,0.047 (inactive),0.212,-0.144,0.648,1.95,0.512,1.21,-0.722,1.07
CN(C)CCCC[C@@H]1NC(=O)[C@@H]2C[C@H](C(=O)NCCCCCCNC(=O)CS)[C@H](c3cccc(OCCO)c3)N2C1=O,-0.275,-0.149,0.0929,-0.172,-0.221,-0.0478,-0.209,-0.103,0.947,0.0727,-0.361,0.303 (inactive),-0.213,-0.0649,0.48,0.95,0.312,0.555,0.402,0.658
